Assay outcomes deposited in PubChem BioAssay by The Scripps Research Institute Molecular Screening Center.
pPAFAH FP inh – pPAFAH (human) enzyme inhibition. Q13093. recombinant pPAFAH, FP-rhodamine probe fluorescence polarization. inhibition, % at 3.39 µM. actives 1.5% (n = 330,000);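 active = inhibition above the mean inhibition across the screen plus 3 SD, cut at about 25% in these data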;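 also: inhibitors block binding of the rhodamine activity-based probe so polarization drops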
PAFAH1B2 inh – inhibitors of human PAFAH1B2; recombinant PAFAH1B2, FP-rhodamine activity probe, fluorescence polarization; inhibition, % at 3.39 µM; actives 1.2% (n = 340,000); AID 492953;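 active = inhibition above the mean of all tested compounds plus 3 SD, cut at about 24% in these data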
Target sequence (P68402 whole entry, looked up): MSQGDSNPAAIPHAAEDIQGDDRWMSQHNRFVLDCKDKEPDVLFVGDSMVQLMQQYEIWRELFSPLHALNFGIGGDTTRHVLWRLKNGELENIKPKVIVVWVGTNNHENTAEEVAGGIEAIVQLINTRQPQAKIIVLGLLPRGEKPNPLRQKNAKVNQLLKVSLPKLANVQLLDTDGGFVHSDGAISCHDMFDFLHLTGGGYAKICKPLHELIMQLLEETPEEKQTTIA
eLon inh – inhibitors of E. coli Lon protease | actives 0.42% (n = 360,000) | inhibition, % at 7.94 µM | AID 602123 | purified E. coli Lon protease, fluorescence polarization; in the data active = inhibition above about 13%, passing the limit was not always enough
PAFAH2 inh – PAFAH2 (human) inhibition | inhibition, % at 3.39 µM | AID 492956 | recombinant PAFAH2, FP-rhodamine activity probe, fluorescence polarization | actives 0.99% (n = 340,000) | Q99487;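 active = inhibition above the mean over all tested compounds plus 3 SD, cut at about 30% in these data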;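 also: inhibitors block probe labeling of enzyme so polarization drops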
Rin1 Abl inh – blocks binding of human Rin1 to Abl; TR-FRET Rin1/Abl binding, biochemical; inhibition, % at 7.35 µM; actives 0.4% (n = 360,000); AID 588664; in the data active = inhibition above about 5%, passing the limit was not always enough
PAFAH1B3 inh – blocks human PAF acetylhydrolase 1B catalytic subunit 3; actives 0.28% (n = 340,000); inhibition, % at 3.39 µM; recombinant PAFAH1B3, FP-rhodamine probe, fluorescence polarization; Q15102;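 active = inhibition above the screen-wide average of all tested compounds plus 3 SD, cut at about 25% in these data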
Target sequence (Q15102 whole entry, looked up): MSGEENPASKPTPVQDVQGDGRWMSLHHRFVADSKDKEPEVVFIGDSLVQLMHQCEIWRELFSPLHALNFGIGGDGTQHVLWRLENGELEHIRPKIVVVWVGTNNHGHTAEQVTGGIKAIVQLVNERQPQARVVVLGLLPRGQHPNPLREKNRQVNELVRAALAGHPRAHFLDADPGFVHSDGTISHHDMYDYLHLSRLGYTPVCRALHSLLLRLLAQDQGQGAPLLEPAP
Each line names hits and unclear results; the compound was inactive in the other large screens. Compounds with a hit are over-represented: about 3.1% of the library has one in this group of screens.

O=C(OCC(=O)N1CCN(c2ccccc2)CC1)c1cc(F)c(F)cc1Cl	none (no result: pPAFAH FP inh, PAFAH1B2 inh, PAFAH2 inh, PAFAH1B3 inh)
Cc1cc(OCC(=O)OCC(=O)Nc2cc(S(=O)(=O)N3CCOCC3)ccc2Cl)ccc1Cl	none
O=C(COc1ccc(S(=O)(=O)N2CCCC2)cc1)N1CCCC1	pPAFAH FP inh 31.3
CCN(c1cccc(C)c1)S(=O)(=O)c1ccc2c(c1)NC(=O)CS2	none
NS(=O)(=O)c1cccc(NC(=O)COc2ncnc3c2cnn3-c2ccccc2)c1	none
COc1ccccc1CNC(=O)N1CCN(S(=O)(=O)c2ccc(Cl)cc2)CC1	PAFAH1B2 inh 29.8
COc1ccc(-c2ccc(S(=O)(=O)N3CCCC3)cc2)cc1	pPAFAH FP inh 25.5
CCC1CCC/C1=N\NC(=O)c1cc(C)[nH]n1 (stereo unspecified)	pPAFAH FP inh 34.3
N=C1/C(=C\c2ccc(-c3cc(Cl)cc(Cl)c3)o2)C(=O)N=C2SC=C(c3ccccc3)N12	none
Cc1cc(C(=O)O)ccc1-n1c(C)ccc1C	pPAFAH FP inh 50.0 (no result: PAFAH1B2 inh, eLon inh, PAFAH2 inh, Rin1 Abl inh, PAFAH1B3 inh)
O=C1C(=C(O)c2ccccc2)C(=O)c2ccccc21	Rin1 Abl inh 12.5
COc1ccccc1NCCC(=O)OCC(=O)Nc1cc([N+](=O)[O-])ccc1F	none
O=C(NCc1ccccn1)C(=O)NCC1OCCN1S(=O)(=O)c1ccc(F)cc1 (stereo unspecified)	none
CC(=O)OCC(=O)C1(O)CCC2C3CC(F)C4=CC(=O)CCC4(C)C3C(O)CC21C (stereo unspecified)	none (no result: pPAFAH FP inh)
Cc1ccc(S(=O)(=O)NCc2nnnn2-c2ccc(F)cc2)cc1	none (no result: pPAFAH FP inh, PAFAH1B2 inh, PAFAH2 inh, PAFAH1B3 inh)
COc1cccc(C(=O)OCC(=O)c2ccc(Br)s2)c1	PAFAH2 inh 45.9
COc1ccc([C@H]2C[C@@H](O)[C@H](n3cc(C4CC4)nn3)CN2Cc2cccs2)cc1	none (no result: pPAFAH FP inh, PAFAH1B2 inh, PAFAH2 inh, PAFAH1B3 inh)
CCOC(=O)CC(=O)CSc1nc(N)c(C#N)c(-c2ccc(F)cc2)c1C#N	pPAFAH FP inh 27.6
N/C(=N\OC(=O)CCCOc1ccccc1)c1ccc(Br)cc1	PAFAH1B2 inh 80.8
Cc1sc(NC(=O)c2sc3nc4c(C)cccc4cc3c2N)c(C#N)c1C	pPAFAH FP inh 27
COc1cc(/C=C2/SC(=S)NC2=O)ccc1OS(=O)(=O)c1ccc(C)cc1	PAFAH1B2 inh 43.0
CC(C)c1cc(=O)[nH]c(N2CCN(Cc3ccc4c(c3)OCO4)CC2)n1	none
COc1ccccc1CNC(=O)N1CCN(S(=O)(=O)c2ccccc2)CC1	none
CCN(CC)c1ccc(-c2nn3c(-c4ccccc4OC)nnc3s2)cc1	pPAFAH FP inh 25.1
O=C1C=C(C#Cc2ccc(Oc3ccccc3)cc2)C[C@@H](c2ccc(F)cc2)C1	none (no result: pPAFAH FP inh, PAFAH1B2 inh, PAFAH2 inh, PAFAH1B3 inh)
O=C(NCCC(=O)N(CCc1ccccc1)Cc1ccccc1)c1ccc(Br)cc1	none
CC(C)(C)c1ccc(/C=C/C(=O)N2CCN(c3ncccn3)CC2)cc1	pPAFAH FP inh 32
CC(NC(=O)COC(=O)c1ccc(OCC2CCCO2)cc1)c1ccccc1Cl (stereo unspecified)	pPAFAH FP inh 25, PAFAH2 inh 88
CNS(=O)(=O)c1ccc(NC(=O)C(CCSC)NC(N)=O)cc1 (stereo unspecified)	none
Cc1nc2ccc(NS(=O)(=O)c3ccc(F)c(C)c3)cc2[nH]1	none
Cc1ccc(NC(=O)CNC(c2ccccc2)c2ccccc2)c(F)c1	none
CCc1cccc(NS(=O)(=O)c2ccc3c(c2)N(C)CCO3)c1	pPAFAH FP inh 29.9
O=c1c2c(nc3n1CCCCC3)-c1ccccc1CC21CCCC1	PAFAH1B2 inh 27.8
Cc1ccc(S(=O)(=O)Nc2ccccc2C(=O)NCC2CCCO2)cc1 (stereo unspecified)	none (no result: PAFAH1B2 inh, eLon inh, PAFAH2 inh, Rin1 Abl inh, PAFAH1B3 inh)
CCN1CCN(c2ccc(S(=O)(=O)N3CCOCC3)cc2NC(=O)c2ccc(F)cc2Cl)CC1	none
CC1=C(SCc2ccccc2)C(=O)c2ccccc2C1=O	PAFAH2 inh 46, PAFAH1B3 inh 48 (no result: pPAFAH FP inh)
C/C(=N\OC(=O)c1ccccc1)c1cc(-c2ccc(Cl)cc2)no1	none
COc1ccc(-c2nn3c(-c4ccccc4)nnc3s2)cc1	none
CCCCOC(=O)C(C)Sc1n[nH]c(=O)[nH]c1=O (stereo unspecified)	none
O=C(O)c1ccccc1N=Cc1c(O)n(-c2nccs2)c(=O)c2ccccc12	none
CCc1cc(C(=O)N/N=C/c2ccc(O)cc2O)c2ccccc2n1	none
Cc1ccc(-c2cc(-c3ccco3)c3c(N)c(C(=O)NN)oc3n2)cc1	pPAFAH FP inh 32
Cc1c(NC(=O)CSc2nc(N)cc(N)n2)c(=O)n(-c2ccccc2)n1C	none
CCc1nc2ccc(C(=O)NCCCN3CCN(c4ccc(F)cc4)CC3)cc2nc1CC	none
CCOC(=O)c1sc(NC(=O)CCN2C(=O)C3CCCCC3C2=O)cc1C (stereo unspecified)	none
COc1cc(/C=C2\SC(=S)N(CCCCC(=O)O)C2=O)ccc1OS(=O)(=O)c1ccc(C)cc1	PAFAH1B2 inh 30.1
Nc1nc(-c2ccccc2)cs1	PAFAH1B2 inh 39.4
O=C(COC(=O)C12CC3CC(CC(Br)(C3)C1)C2)Nc1cccc(S(=O)(=O)N2CCOCC2)c1	PAFAH1B2 inh 31
Cc1ccc(OCCNS(=O)(=O)c2ccc(Cl)cc2)cc1	PAFAH1B2 inh 24.5
OC(c1ccc(F)c(F)c1)c1nc(-c2ccoc2)cs1 (stereo unspecified)	none (no result: pPAFAH FP inh, PAFAH1B2 inh, PAFAH2 inh, PAFAH1B3 inh)
COc1cc(/C=N/NC(=O)c2cc(-c3ccccc3)sc2N)cc(OC)c1OC	pPAFAH FP inh 25.9 (no result: PAFAH1B2 inh, eLon inh, PAFAH2 inh, Rin1 Abl inh, PAFAH1B3 inh)
COC(=O)c1ccc(CSc2nnc(-c3ccncc3)o2)cc1	none
CCc1ccc(NC(=O)C(C)OC(=O)Cn2[nH]c(=O)c3ccccc3c2=O)cc1 (stereo unspecified)	none (no result: pPAFAH FP inh, PAFAH1B2 inh, PAFAH2 inh, PAFAH1B3 inh)
CCN(CC)C(=O)CSc1nc2ccccc2c(=O)n1-c1cccc(OC)c1	none
CCOc1ccc(NS(=O)(=O)c2cc(C(=O)N3CCCC3)ccc2Cl)cc1	none
O=C(COC(=O)c1ccc(O)cc1O)Nc1nnc(-c2ccccc2)o1	none
Cc1ccc(S(=O)(=O)N2CCOCC2)cc1C(=O)OCC(=O)c1ccc(Br)cc1	PAFAH1B2 inh 26
Cc1ccsc1C(=O)OCC(=O)NC1CCCCC1	none (no result: pPAFAH FP inh, PAFAH1B2 inh, PAFAH2 inh, PAFAH1B3 inh)
COc1ccccc1-c1c(C)nn2c(N3CCN(Cc4ccccc4)CC3)cc(C)nc12	pPAFAH FP inh 28.2
O=C(CNc1cccc([N+](=O)[O-])c1)N1CCN(S(=O)(=O)c2ccc(Cl)cc2)CC1	PAFAH1B2 inh 24.5 (no result: pPAFAH FP inh)
CCOc1ccc(OCC(=O)Nc2ccc(S(N)(=O)=O)cc2)cc1	none
O=[N+]([O-])c1ccc(N2CCN(CC3CCCCC3)CC2)cc1	none
